High-throughput results from PubChem.
S1P4 agonist: S1P4 receptor agonists, primary screen, cell-based | activation, % at 4.98 µM | S1P4-expressing cell line, agonist reporter assay | AID 1509, 2009 | 220,000 compounds, 0.35% hits; in the data active = activation above about 11%;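 note: 0% = DMSO vehicle and 100% = reference agonist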
S1P4 antag: S1P4 receptor antagonists, primary screen, cell-based; Sphingosine 1-phosphate receptor 4 (Homo sapiens), O95977; S1P4-expressing cells, antagonist mode, reporter read-out; inhibition, % at 4.98 µM; 220,000 compounds, 0.26% hits; in the data active = inhibition above about 29%;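 note: 0% = wells stimulated with agonist and 100% = vehicle wells without agonist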
S1P3 antag: S1P3 receptor antagonists, primary screen, cell-based; Sphingosine 1-phosphate receptor 3 (Homo sapiens), Q99500; CHO S1P3 NFAT-BLA reporter, FRET fluorescence, antagonist mode; inhibition, % at 4.98 µM; 170,000 compounds, 0.27% hits; AID 485, 2006;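 active = inhibition above the plate cutoff, the mean inhibition of test wells on that plate plus 3 SD, cut at about 28% in these data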;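 note: cells challenged with S1P at its EC80 of 0.8 µM; blue over green emission ratio from cleaved BLA substrate after 4 h stimulation; 0% = S1P-stimulated wells and 100% = unstimulated DMSO-only wells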
p97 inhibitor: inhibitors of human p97 ATPase, primary screen, biochemical | recombinant p97 ATPase, Kinase-Glo ATP luminescence, 3 h | inhibition, % at 8 µM | 220,000 compounds, 0.42% hits; in the data active = inhibition above about 15%;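 note: 0% = DMSO vehicle and 100% = wells lacking enzyme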
Target sequence (P55072 whole entry, looked up): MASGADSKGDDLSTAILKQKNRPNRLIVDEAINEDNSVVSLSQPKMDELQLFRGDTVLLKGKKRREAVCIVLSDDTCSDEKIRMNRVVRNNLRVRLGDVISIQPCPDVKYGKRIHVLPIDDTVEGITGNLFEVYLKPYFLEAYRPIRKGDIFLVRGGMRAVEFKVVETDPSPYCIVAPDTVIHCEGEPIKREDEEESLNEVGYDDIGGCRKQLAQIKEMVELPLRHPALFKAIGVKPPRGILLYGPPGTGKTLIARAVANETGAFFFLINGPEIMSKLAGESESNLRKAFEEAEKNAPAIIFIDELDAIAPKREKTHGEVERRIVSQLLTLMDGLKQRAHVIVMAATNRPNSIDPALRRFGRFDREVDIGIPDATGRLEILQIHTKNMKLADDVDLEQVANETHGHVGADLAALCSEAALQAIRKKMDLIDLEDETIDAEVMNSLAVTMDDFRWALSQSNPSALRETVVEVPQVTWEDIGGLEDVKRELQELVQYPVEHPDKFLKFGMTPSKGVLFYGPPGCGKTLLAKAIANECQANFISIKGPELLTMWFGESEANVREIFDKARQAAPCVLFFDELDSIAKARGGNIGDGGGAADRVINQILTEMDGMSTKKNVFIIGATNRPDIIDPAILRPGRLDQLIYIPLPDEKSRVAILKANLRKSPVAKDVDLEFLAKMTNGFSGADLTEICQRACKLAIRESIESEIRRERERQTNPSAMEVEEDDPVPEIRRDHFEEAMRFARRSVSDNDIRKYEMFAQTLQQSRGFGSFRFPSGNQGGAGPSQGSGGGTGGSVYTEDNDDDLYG
Redox H2O2 prof: compounds producing H2O2 with reducing agent – biochemical, NIH compound library profiling, artefact control for MLSCN library redox annotation, primary screen. DTT-dependent redox cycling H2O2, phenol red/HRP absorbance; 100% = 100 µM peroxide control, 0% = buffer. activation, % at 10 µM. 200,000 compounds, 0.03% hits;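 active = activation of at least 50% relative to the plate's high and low controls in the primary single-dose screen; inactive = activation below 50%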;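 note: compound incubated with DTT at 0.8 mM final as the reducing agent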
Arbovirus inh: antivirals against arbovirus infection, primary screen, cell-based, full library, 10K replicate subset | inhibition, % at 10 µM | AID 1251, 2008 | arbovirus infection cell-based antiviral screen | 200,000 compounds, 0.37% hits; in the data active = inhibition above about 30%
S1P4 ag conf: S1P4 receptor agonists, retest, confirmation, cell-based, high throughput | S1P4 agonist cell-based reporter assay | 740 compounds, 7% hits | AID 1523, 2009 | activation, % at 4.98 µM | shares compounds with S1P4 agonist; in the data active = activation above about 12%;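 note: 0% = vehicle and 100% = full reference agonist response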
S1P1 ag: S1P1 receptor agonists, human, counter-screen for S1P4 agonist project, cell-based; shares compounds with S1P4 agonist; S1P1 agonist cell-based assay, activation; activation, % at 4.98 µM; 740 compounds, 4% hits; in the data active = activation above about 21%;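 note: 0% = vehicle wells and 100% = reference agonist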
The depositor's hits bear a star; nt = no result shown. A selection: hits, their analogues and other compounds. The true share with any hit is near 1.6%.

SMILES	S1P4 agonist	S1P4 antag	S1P3 antag	p97 inhibitor	Redox H2O2 prof	Arbovirus inh	S1P4 ag conf	S1P1 ag
O=C(CN1CCN(Cc2ccccc2)CC1)Nc1ccc(Cl)cn1	1.2	-7.6	24.8	-2.1	0.1	0.8	nt	nt
CC(=O)Nc1ccc(C(=O)N/N=C/c2ccccc2OCc2ccccc2)cc1	18.6*	3.5	0.9	12.5	0.0	-11.8	-1.5	-4.2
C/C(=N/NC(N)=S)c1cc2ccc(O)cc2oc1=O	38.8*	-50.0	-10.9	10.5	nt	nt	17.8*	16.3
O=C(O)CC(NC(=O)c1ccccc1NC(=O)c1ccccc1)C(=O)O (stereo unspecified)	1.1	-11.0	-22.9	2.3	3.1	14.9	nt	nt
CCC(c1nnnn1C1CCCC1)N1CCN(c2cccc(OC)c2)CC1 (stereo unspecified)	-1.6	2.5	-15.9	-6.8	0.4	11.0	nt	nt
Cc1cc(C)c(C)c(S(=O)(=O)N2CCN(C)CC2)c1C	1.5	-1.2	-9.0	2.5	0.6	16.6	nt	nt
Cc1nn(Cc2ccccc2)c(Cl)c1/C=C/C(=O)OCC(=O)N(C)C1CCS(=O)(=O)C1 (stereo unspecified)	0.8	10.0	-6.1	2.2	-0.5	1.9	nt	nt
C=CCn1c(COc2cc(C)ccc2C(C)C)nnc1SCC(=O)c1c(N)n(C)c(=O)n(C)c1=O	13.2*	-6.7	-0.6	2.5	-0.3	5.7	-0.3	1.0
Cc1cccc(NC(=O)C2CCCN2/C=C/C(=O)C(F)(F)F)c1C (stereo unspecified)	1.7	3.0	-3.9	-4.1	-0.4	3.4	nt	nt
CNCc1c(C)nn(-c2ccccc2)c1C	34.5*	-4.2	-18.6	-3.1	-0.6	15.7	-1.6	-1.5
NS(=O)(=O)c1ccc(Nc2nc(-c3ccc(F)cc3)cs2)cc1	-0.4	8.5	-1.7	8.1	0.2	-18.1	nt	nt
CCc1ccc2[nH]c(=O)c(CN(CCN(CC)CC)C(=S)NCc3ccco3)cc2c1	-0.7	-10.2	-14.7	7.5	-0.2	-10.9	nt	nt
Cc1ccc(S(=O)(=O)N(C)C)cc1-n1c(SCC(=O)Nc2ccc(F)cc2)nc2ccccc2c1=O	11.0*	-13.1	-3.1	7.2	0.4	-4.7	-2.1	1.1
COc1ccccc1C(=O)NCc1ccccn1	-0.4	-2.2	-6.2	3.4	-1.2	-8.6	nt	nt
CCC(=O)Nc1ccc(C(=O)n2nc(C)cc2C)cc1	0.1	0.9	-24.6	-0.3	0.7	9.1	nt	nt
COc1ccc(-n2c(SCC(=O)NNC(=O)c3ccc(C)cc3)nnc2-c2ccncc2)cc1	0.0	1.2	1.5	-0.4	-0.6	-0.8	nt	nt
CSc1ncccc1C(=O)OCC(=O)Nc1ccc(S(=O)(=O)N2CCCC2)cc1	58.2*	-15.3	5.2	3.9	-0.6	4.8	-2.3	2.2
CCOc1ccccc1OCCCCCc1c(C)n[nH]c1C	11.3*	0.0	-2.8	-9.8	-1.3	2.7	11.4*	3.4
O=C(COC(=O)c1ccc(=O)[nH]c1)Nc1cccc(S(=O)(=O)N2CCOCC2)c1	0.5	7.7	-2.2	-3.0	nt	nt	nt	nt
CCCn1c(SCC(=O)NCC2CCCO2)nc2c1c(=O)n(C)c(=O)n2C (stereo unspecified)	34.1*	0.0	-2.7	1.6	1.8	5.3	-1.6	-1.7
CC(C)(/C=N/NC(=O)CSCc1ccccc1Cl)CCC#N	2.1	2.9	14.1	2.6	0.6	8.7	nt	nt
COc1ccc(N(CC(=O)Nc2ccccc2C(=O)O)S(=O)(=O)c2ccc(C)c([N+](=O)[O-])c2)cc1	0.2	-16.3	-5.9	2.7	0.2	8.2	nt	nt
COc1ccc(OCCOCCOc2ccc(C)cc2[N+](=O)[O-])cc1	30.4*	-19.2	0.2	-6.0	-0.3	-0.7	0.1	-5.2
COc1ccc(/C=N/N=C2/NC(=O)C(CC(=O)O)S2)cc1OS(=O)(=O)c1ccccc1 (stereo unspecified)	0.1	-9.4	-16.9	1.6	0.2	-1.1	nt	nt
CCN(CC)C(C)C#CCC(c1ccccc1)c1ccccc1 (stereo unspecified)	-0.2	16.8	10.0	-5.1	nt	nt	nt	nt
SMILES	S1P4 agonist	S1P4 antag	S1P3 antag	p97 inhibitor	Redox H2O2 prof	Arbovirus inh	S1P4 ag conf	S1P1 ag
O=C(Nc1ccccc1)c1cc(S(=O)(=O)N2CCSCC2)ccc1Cl	0.6	-16.4	-5.8	2.4	0.5	4.0	nt	nt
Cc1cc(C)nc(NC(=O)Cc2ccc([N+](=O)[O-])cc2)c1	29.7*	-27.6	-4.0	-6.4	-0.2	-6.2	-2.6	-1.2
COc1cc(C(=O)NCc2ccncc2)cc(OC)c1OC	14.0*	-10.9	4.3	-1.0	0.0	1.5	-1.9	-2.3
O=C(NCc1ccc(Cl)cc1)c1ccc2nc[nH]c2c1	0.3	-17.7	6.2	2.3	-0.3	-31.5	nt	nt
Cc1cccc(N=Cc2cc3c(cc2[N+](=O)[O-])OCO3)c1	15.6*	-1.9	nt	5.2	3.2	-1.6	-1.4	14.9
O=C(CCSc1ccccc1)NCc1cccnc1	11.2*	-8.2	2.4	3.0	-0.2	0.3	-1.8	1.2
CCCc1nn(C)c(C(N)=O)c1[N+](=O)[O-]	11.9*	-14.8	1.5	4.5	-0.2	1.8	-1.0	3.4
Cc1cccc(OCCSCc2nc3ccccc3[nH]2)c1	0.0	-8.6	nt	-0.3	-3.5	9.2	nt	nt
COc1ccc2cc(C3CC(c4ccco4)=NN3S(=O)(=O)c3ccccc3)c(Cl)nc2c1 (stereo unspecified)	0.5	-10.3	-6.6	4.0	-0.1	-5.0	nt	nt
Cc1nc2c(C(=O)NCCc3ccccc3)c[nH]n2c(=O)c1Cl	-3.2	-8.1	nt	-0.9	0.5	10.0	nt	nt
O=C(/C=C/c1ccco1)Nc1ccccc1N1CCOCC1	20.2*	-23.1	-12.8	6.9	-0.5	3.1	-1.3	-3.8
Cc1cc2cc3c(cc2nc1SCC(=O)O)CCC3	42.7*	2.3	3.9	5.9	-0.7	3.6	-0.9	-5.4
Cn1cc(C2CC(c3ccccc3)=NN2C(=O)c2ccccc2)c2ccccc21 (stereo unspecified)	12.9*	-15.1	-2.6	4.9	0.2	-23.1	-3.0	0.5
Cc1cccc(C)c1Nc1nnc(SCC(=O)c2ccc(Br)s2)s1	33.8*	-12.7	-2.9	-0.8	0.4	15.8	-2.2	-0.8
CN(Cc1ccccc1)c1nnc(N)s1	13.4*	-10.1	-2.1	5.7	0.8	-5.1	-0.9	-7.9
CCCn1c(SCC(=O)Nc2ccc3c(c2)CCC3)n[nH]c1=O	16.4*	1.9	-3.1	3.1	-0.2	6.2	-1.4	-7.7
O=C(CN1C(=O)CSc2ccc(S(=O)(=O)N3CCOCC3)cc21)NCCCN1CCOCC1	17.2*	-3.2	-22.0	12.0	0.0	10.8	-2.0	-3.8
